# Results as given in the supplement of paper PMC10646978.
# ± gives the standard deviation.
# Assays:
# Conditions in all cases: modulator concentration 10 µM
# [1] = tested on: RAW-Dual (murine macrophage reporter line); experiment: NF-kB reporter (SEAP) activity fold change vs agonist alone; higher = enhanced NF-kB activity
# Procedure, shortened: (§1)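 RAW-Dual murine macrophage reporter cells were plated at 50 000 per well in 384-well plates, pin-transferred compound to 10 μM final, and pre-incubated for 1 hour at 37 °C before a PRR agonist was added and the cells incubated overnight. NF-κB activity was read from supernatant SEAP with QUANTI-Blue at 620 nm absorbance, and IRF activity from Lucia luciferase with QUANTI-Luc by luminescence. Each signal was expressed as fold change by dividing by the mean agonist-only control on the same plate. Two replicate plates were averaged, with errors obtained by propagation.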
# [2] = tested on: RAW-Dual (murine macrophage reporter line); experiment: IRF reporter (Lucia luciferase) activity fold change vs agonist alone; higher = enhanced IRF activity
# Procedure, shortened: as §1
# [3] = tested on: RAW-Dual (murine macrophage reporter line); experiment: viability score (confluency relative to resting cells, overnight) (fraction); higher = more viable, active = viable (0.7 or more)
# Procedure, shortened: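 RAW-Dual macrophages in 384-well plates were treated overnight with compound at 10 μM final. IncuCyte imaging recorded confluency, and IncuCyte software built two confluency masks across every imaged well. The viability score expresses confluency relative to resting cells and was judged against a cutoff, which a compound met only if both masks exceeded 70% of resting cells.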
# [4] = agonist: CpG ODN 1826 0.5 ug/mL
Compound,"NF-kB reporter [1, 4]",NF-kB reporter ([1]; agonist: LPS 0.1 ug/mL),NF-kB reporter ([1]; agonist: MPLA […]),IRF reporter ([2]; agonist: 3'3'-cGAMP 10 ug/mL),IRF reporter ([2]; agonist: LPS 0.1 ug/mL),IRF reporter ([2]; agonist: MPLA […]),viability score [3]
Cc1c(N=Cc2cc([N+](=O)[O-])ccc2O)c(=O)n(-c2ccccc2)n1C,0.911 ± 0.055,0.995 ± 0.061,0.907 ± 0.089,0.917 ± 0.03,1.34 ± 0.15,1.18 ± 0.2,0.999 (active)
CCN(CC)Cc1ccc(Nc2ccnc3cc(Cl)ccc23)cc1O.Cl.Cl,0.998 ± 0.1,0.874 ± 0.065,0.908 ± 0.085,0.988 ± 0.055,1.09 ± 0.19,1.04 ± 0.16,1.04 (active)
c1ccc(CSc2nnc(-c3cccnc3)o2)nc1,0.986 ± 0.056,1.09 ± 0.084,1 ± 0.074,0.992 ± 0.036,0.95 ± 0.13,0.858 ± 0.33,1 (active)
CCOC(=O)c1c(N)sc(C(=O)N2CCCC(C(N)=O)C2)c1C (stereo not drawn),0.442 ± 0.15,0.873 ± 0.095,0.356 ± 0.17,0.982 ± 0.039,2.11 ± 0.89,1.79 ± 0.39,0.932 (active)
CC1CC(=O)C2=C(C1)OC(N)=C(C#N)C2c1ccc(F)cc1 (stereo not drawn),0.894 ± 0.09,1.01 ± 0.1,0.935 ± 0.066,0.874 ± 0.053,1.08 ± 0.077,1.13 ± 0.2,0.982 (active)
CC1(C)CCC2(C(=O)O)CCC3(C)C(=CCC4C5(C)CCC(O)C(C)(C)C5CCC43C)C2C1 (stereo not drawn),1.18 ± 0.28,1.12 ± 0.088,0.942 ± 0.095,0.878 ± 0.03,1.3 ± 0.18,1.24 ± 0.18,0.999 (active)
COc1cc2c(cc1OC)C(=O)C(CC1CCN(Cc3ccccc3)CC1)C2.Cl (stereo not drawn),0.127 ± 0.011,0.947 ± 0.072,1.46 ± 0.14,0.791 ± 0.067,1.15 ± 0.25,1.29 ± 0.22,0.959 (active)
CC(=O)c1ccc2c3c([nH]c2c1)CCCC3,0.792 ± 0.072,0.823 ± 0.072,1.01 ± 0.092,0.936 ± 0.05,1.34 ± 0.077,1.53 ± 0.15,1.01 (active)
CS(=O)(=O)O.N#CC1(c2ccc(NC(=O)c3cccnc3NCc3ccncc3)cc2)CCCC1,0.394 ± 0.03,0.69 ± 0.033,0.547 ± 0.052,0.396 ± 0.019,1 ± 0.074,0.99 ± 0.083,0.992 (active)
S=c1n(CN2CCOCC2)nc(-c2ccccc2Br)n1-c1ccccc1,1.08 ± 0.19,0.947 ± 0.099,0.951 ± 0.073,0.884 ± 0.031,1.21 ± 0.12,1.22 ± 0.17,1 (active)
COc1ccc2[nH]c(S(=O)Cc3ncc(C)c(OC)c3C)nc2n1 (stereo not drawn) [Prestw-1351],0.872 ± 0.15,1.15 ± 0.16,0.994 ± 0.11,0.819 ± 0.029,1.11 ± 0.14,1.24 ± 0.13,0.974 (active)
O=C(c1ccc(Cl)cc1)c1ccc(N2CCCCC2)c([N+](=O)[O-])c1,1 ± 0.17,1.11 ± 0.15,1.01 ± 0.097,0.957 ± 0.064,1.27 ± 0.27,1.33 ± 0.27,0.998 (active)
N=C(N)Nc1ccc(Cl)cc1,1.02 ± 0.1,1.05 ± 0.067,0.961 ± 0.042,0.984 ± 0.08,0.986 ± 0.058,0.885 ± 0.099,0.991 (active)
COc1ccc(NC(=O)c2nn(-c3ccc(F)cc3)cc2OC)cc1OC,1.07 ± 0.12,1.14 ± 0.094,0.889 ± 0.04,0.976 ± 0.07,1.23 ± 0.12,1.13 ± 0.24,0.976 (active)
CSc1nc2cc(Oc3cccc(Cl)c3Cl)c(Cl)cc2[nH]1,0.416 ± 0.14,0.771 ± 0.084,0.63 ± 0.037,0.831 ± 0.025,1.41 ± 0.26,1.34 ± 0.21,0.921 (active)
Br.O=S(=O)(c1ccc(-c2csc(Nc3ccc(Br)cc3)n2)cc1)N1CCOCC1,0.967 ± 0.084,1.08 ± 0.091,1.1 ± 0.046,0.951 ± 0.17,1.14 ± 0.049,0.903 ± 0.059,0.999 (active)
CN(C)[C@@H]1C(O)=C(C(N)=O)C(=O)[C@@]2(O)C(O)=C3C(=O)c4c(O)ccc(Cl)c4[C@@H](O)[C@H]3C[C@@H]12.Cl,1.29 ± 0.098,0.965 ± 0.055,1.17 ± 0.038,0.728 ± 0.048,0.971 ± 0.068,0.828 ± 0.12,0.984 (active)
CCCCCCC1OCC2(CO)C(C)C=C(C)C1C2C (stereo not drawn),0.532 ± 0.075,0.697 ± 0.082,0.716 ± 0.067,1.31 ± 0.075,1.05 ± 0.17,1.21 ± 0.24,0.898 (active)
CN1CCC(=C2c3ccccc3C=Cc3ccccc32)CC1.Cl,0.727 ± 0.13,0.808 ± 0.067,0.904 ± 0.048,0.794 ± 0.049,1 ± 0.19,0.974 ± 0.2,0.651 (inactive)
CC(C)Sc1ccc(CC(=O)N2CCC(S(C)(=O)=O)C2)cc1 (stereo not drawn),0.975 ± 0.12,1.12 ± 0.1,0.973 ± 0.17,0.946 ± 0.053,1.12 ± 0.07,1.29 ± 0.17,0.993 (active)
Br.O=S(=O)(c1ccc(-c2csc(Nc3ccc(Br)cc3)n2)cc1)N1CCCC1,0.814 ± 0.063,1.08 ± 0.099,0.858 ± 0.065,1.03 ± 0.034,1.37 ± 0.1,1.2 ± 0.16,1.01 (active)
Cc1ccc(C2=NN3C(=N)C(=Cc4c[nH]c5ccccc45)C(=O)N=C3S2)cc1,0.997 ± 0.079,1.03 ± 0.065,0.932 ± 0.058,0.974 ± 0.024,1.38 ± 0.2,1.12 ± 0.21,1.01 (active)
CCOC(=O)C1=C(C)NC(=S)NC1c1ccccc1OCc1ccccc1 (stereo not drawn),0.862 ± 0.069,1.05 ± 0.063,0.965 ± 0.058,0.679 ± 0.09,1.25 ± 0.22,1.03 ± 0.087,1.01 (active)
CN(C)c1ncc(NC(=O)c2ccc(Oc3ncccn3)cc2)c(N(C)C)n1,0.856 ± 0.086,0.953 ± 0.075,0.849 ± 0.065,0.991 ± 0.053,1.2 ± 0.083,1.08 ± 0.14,0.985 (active)
